The whole screen tested about 52,000 compounds, of which about 4,300 (8.3%) were called active. Many of the other results were omitted from the sample, so actives are more common in it than they were. Unmarked numbers belong to inactive results. Cut-off read from the data, not from the text of the source: active = survival mostly below about 52% (no sharp cut-off); inactive = mostly above about 56%.
test system: DeltatarO mutant; assay: growth inhibition of S. aureus wild type versus tarO mutant, primary screen, teichoic acid synthesis inhibitors, RN4220, OD600 (AID 463173); conditions: OD600, 18 h, hits give low values, screened at 18.75 µg/mL (by protocol)

Structure (SMILES)	survival
Cc1ccc(S(=O)(=O)c2nnn3c2nc(NC2CCCCC2)c2sccc23)cc1	109%
CCN1CCN(Cc2nc3cc(NC(=O)c4cc(OC)c(OC)c(OC)c4)ccc3n2CC)CC1	84%
CCCCC(CC)CNC(=O)CN(C)S(=O)(=O)c1ccc2c(c1)c(=O)n(C)c(=O)n2C (centres undefined)	73%
CCOC(=O)c1cnc2ccc(C)cc2c1Nc1ccc(N(CC)CC)cc1	-5% (active)
CC(=O)Nc1cc(NC(C)=O)cc(-c2nc3ccccc3[nH]2)c1	83%
COc1ccc(CNC(=O)C2CCN(C(=O)c3ccc(-n4ccc5ccccc54)s3)CC2)cc1	90%
CCCCOc1ccc(-c2nnn(C(C)(C)C(=O)O)n2)cc1	99%
Cc1cccc(C(=O)Nc2cccc(C(=O)OCc3cc(=O)n4nc(C(C)C)sc4n3)c2)c1	113%
Cc1cc(C)c2c(n1)nn1c(C)c(CCC(=O)NCc3ccc(Cl)cc3)c(C)nc21	80%
CCCCCCOc1ccc(-c2nc3ccc(Br)cc3c(=O)o2)cc1	83%
Cc1cc2cc(CN(CC3COCCO3)S(=O)(=O)c3ccc(F)cc3)c(=O)[nH]c2cc1C (centres undefined)	103%
CCn1c(SCc2cccc(Br)c2)nnc1-c1nonc1NC(C)=O	108%
Clc1ccc(NCc2nc3ccccc3n2CCOc2ccccc2)cc1	50%
COc1ccc(CCNC(=O)c2cc3c(=O)n(C)c4ccccc4c3s2)cc1OC	65%
CN(CCCNC(=O)c1cc2c(=O)n(C)c3ccccc3c2s1)Cc1ccccc1	94%
Clc1ccc(CSc2nncn3c2cc2occc23)cc1	47%
CCc1ccc2occ(CC(=O)Nc3ccc(C)c(C)c3)c2c1	102%
Cc1cccc(CN2C(=O)c3ccccc3Sc3ccc(C(=O)NCCCN4CCOCC4)cc32)c1	37% (active)
COc1ccc(-c2cc(C(F)(F)F)nc(NCCc3ccccc3)n2)cc1	1% (active)
CCc1ccc(-c2cn3c(n2)sc2cc(C(=O)NCCc4ccc(OC)cc4OC)ccc23)cc1	59%
COc1ccc(OC)c2sc(N(Cc3cccnc3)C(=O)c3ccc(C(C)=O)cc3)nc12	120%
O=C(Cn1cc(C(=O)C(F)(F)F)c2ccccc21)N1CCCCCC1	56%
COc1cc(CNC(=O)c2ccc3nc(CCc4ccccc4)oc3c2)cc(OC)c1OC	80%
Cc1cc(=O)[nH]c2nnc(SCC(=O)NC(C)(C)C)n12	77%

Structure (SMILES)	survival
CC(=O)Nc1ccc(S(=O)(=O)NC2(C(F)(F)F)C(=O)Nc3c2c(=O)[nH]c(=O)n3-c2ccc(C)c(C)c2)cc1 (centres undefined)	81%
Cc1ccc(CNC(=O)C2CCN(S(=O)(=O)c3ccc(F)cc3)CC2)cc1	62%
CCSc1nc(-c2ccc(Cl)cc2)nc2c1Cc1c(CO)cnc(C)c1O2	39% (active)
COc1ccc2c(c1)CC(C(=O)Nc1ccc(OC)cc1OC)CO2 (centres undefined)	89%
Cc1cccc(N2CCN(C(=O)c3ccc4c(Cl)c5c(nc4c3)CCCC5)CC2)c1C	93%
Cc1cccc(OCC(=O)OC2CCN(C)CC2)c1	100%
Cc1cc(C)cc(OCC(=O)NC(Cc2c[nH]c3ccccc23)C(=O)O)c1 (centres undefined)	51%
COc1ccc(NC(=O)c2sc3nc(C)c(C(=O)Nc4ccc(Cl)cc4)c(-c4ccc(Br)cc4)c3c2N)cc1	57%
CC(=O)N1CCc2c(sc3nc(SCC(N)=O)n(-c4ccc(F)c(Cl)c4)c(=O)c23)C1	75%
Cc1ccc(Cl)cc1N1CCN(C(=O)C2CCN(Cc3nc(-c4cccc(Cl)c4)oc3C)CC2)CC1	-8% (active)
COc1cc(OC)cc(-c2nc3n(n2)C(c2ccccc2F)C(C(=O)Nc2cccnc2)=C(C)N3)c1 (centres undefined)	45% (active)
Cc1c(NC(=O)C(C)(C)Oc2ccc(Cl)cc2)cccc1-c1nc2ncccc2o1	19% (active)
O=C(NCCc1nc2ccccc2n1CCCOc1ccc(Cl)cc1)C1CCCCC1	24% (active)
COc1ccccc1CNC(=O)Cn1c(=O)ccc2cc(S(=O)(=O)N3CCCC3)ccc21	69%
COC(=O)c1ccc2c(c1)N(CC(=O)Nc1cccc(Cl)c1C)C(=O)c1ccccc1S2	74%
O=C(NC1CCCCC1)c1ccc(Cn2c(SCc3ccc(F)cc3)nc3cccnc32)cc1	32% (active)
Cc1cc(NC(=O)CN2CCC(O)CC2)nc2c1c(=O)oc1ccccc12	83%
CN1CCN(C(=O)C(=O)Nc2c3c(nn2-c2ccc(Cl)cc2)CSC3)CC1	72%
COc1ccc(NC(=O)CCNS(=O)(=O)c2ccc3c(c2)CCCC(=O)N3)cc1	101%
Cc1nc2nc(NC(=O)c3cccc(Cl)c3)[nH]n2c(=O)c1Cc1ccccc1	111%
COc1ccc(OC)c(CCNC(=O)c2csc3c2CCCCC3)c1	44% (active)
O=C(CSC1=Nc2ccccc2C2=NC(Cc3ccccc3)C(=O)N12)Nc1ccccc1 (centres undefined)	74%
COc1ccc(CCNC(=O)Cn2cc(C(=O)c3ccccc3)c(=O)c3ccc(C)nc32)cc1OC	124%
Oc1cc2ccsc2c2ccccc12	9% (active)

Structure (SMILES)	survival
Cc1cc(C)cc(NC(=O)c2sc3nc(-c4cc5ccccc5oc4=O)[nH]c(=O)c3c2C)c1	43% (active)
Cc1ccc(-c2nc3ccccn3c2Nc2ccccc2C)s1	21% (active)
CCOC(=O)c1c(C)n(CCNC(C)=O)c2cc(Br)c(OC)cc12	106%
COc1cc(C)ccc1OCCSc1nc2ccc(NC(=O)c3ccc4c(c3)OCO4)cc2s1	64%
COc1cc(-c2nc(Cn3nnc(C(=O)Nc4cccc(Cl)c4)c3C)c(C)o2)cc(OC)c1OC	80%
CCC(Cn1nnc2ccccc2c1=O)NC(=O)Nc1ccc(C)c(C)c1 (centres undefined)	45%
CC(=O)N/C(N)=N\c1nc(C)c2ccc(C)cc2n1	73%
COc1ccc(NC(=O)c2ccc3c(c2)sc2nc(-c4ccc(OC)cc4)cn23)cc1	61%
CCc1c(C)sc2c1CCN(Cc1cccc(OC)c1)C2c1ccccc1 (centres undefined)	60%
O=C(Nc1ccc2oc(-c3ccc4ccccc4c3)nc2c1)c1ccc(Cl)c(Cl)c1	83%
COCCCNC(=O)Cn1c(=O)nc(-c2ccccc2)c2ccccc21	78%
COc1ccc(-c2noc(-c3ccc(NC4CCCC4)c([N+](=O)[O-])c3)n2)cc1	108%
COC(=O)c1ccccc1NS(=O)(=O)c1cc2c(cc1C)N(C)CCO2	87%
COc1ccccc1-c1cc(C(=O)Nc2c(C)nn(Cc3ccc(Cl)cc3)c2C)no1	29% (active)
N#Cc1c(/N=C/c2cccnc2)sc2c1CCC2	100%
O=C(NCc1ccc(Cl)cc1)c1ccc(Cn2c(=O)c3cccn3c3cccnc32)cc1	49%
C=CCn1c(=O)/c(=C2/Sc3ccccc3N2CC)s/c1=C1/C(=O)NN=C1C	89%
CCOc1ccc(NC(=O)CSc2nc3c(oc4ccccc43)c(=O)n2CCOC)cc1	74%
O=C1CN(C(=O)c2ccc(S(=O)(=O)N3CCCCC3)cc2)C(c2ccc(F)cc2)c2cc(Cl)ccc2N1 (centres undefined)	62%
CCOc1ccccc1NC(=O)c1cc2c(=O)[nH]c3ccccc3c2s1	60%
Cc1cccc(-n2c(-c3ccco3)nc3c(cnn3-c3ccc(F)cc3)c2=O)c1	81%
COc1ccccc1CNC(=O)CN1C(=O)COc2ccc(S(=O)(=O)N3CCC(C)CC3)cc21	76%
O=C(COc1ccccc1Cl)Nc1nnc(S(=O)(=O)N2CCCCCC2)s1	70%
CCCCN(Cc1ccccc1)S(=O)(=O)c1ccc2c(c1)CC(C)N2C(=O)CC (centres undefined)	99%

Structure (SMILES)	survival
Cc1ccc(NC(=O)CN2C=NS(=O)(=O)c3ccccc32)c(C)c1	99%
Cc1nc2ncnn2c(C)c1CCC(=O)N1CCN(c2ccc(F)cc2)CC1	89%
CCOC(=O)c1cc(-c2ccc(OC)cc2)nn1Cc1ccccc1	66%
CCOc1ccc(-c2nn(CC(=O)NC3CCCCC3)c3c2cnc2ccc(C)cc23)cc1	107%
Cc1cc(C)cc(-n2cnc3cc(C(=O)NCCc4ccccc4)ccc32)c1	78%
Cc1ccc(Cn2c(=O)n(CCc3ccccc3)c(=O)c3c(C)c(C)sc32)cc1	24%
Cc1ccc(Cl)cc1N1CCN(C(=O)c2cc3c(=O)n(C)c4ccccc4c3s2)CC1	56%
COc1ccccc1NC(=O)C(=O)c1cc(C)n(-c2cc(C)cc(C)c2)c1C	117%
COc1ccc(NC(=O)NC(C)c2c(-n3cccc3)sc(C)c2C)cc1OC (centres undefined)	58%
CCNS(=O)(=O)c1ccc(NC(=O)CSc2nc(-c3ccco3)cc(C(F)(F)F)n2)cc1	36% (active)
CCCn1c(SCc2nc(-c3ccc(OC)cc3OC)no2)nnc1-c1ccc(Cl)cc1	53%
CCOc1ccc(NC(=O)CC2C(=O)N(c3ccc(Cl)cc3)C(=O)N2Cc2cccs2)cc1 (centres undefined)	81%
COc1ccc(/C=C/c2nc(C#N)c(NCCc3ccc(OC)c(OC)c3)o2)cc1OC	95%
CCN(c1ccccc1C)S(=O)(=O)c1nnc(NC(=O)c2ccco2)s1	41% (active)
COCCCNC(=O)C1CCN(C(=O)c2cc3sccc3n2Cc2ccc(Cl)cc2)CC1	59%
CCSc1nnc(CNc2ccc(F)cc2)n1CC1CCCO1 (centres undefined)	91%
COC(=O)c1ccc(C2Nc3c(C)cccc3-c3cc(C)nn32)cc1 (centres undefined)	74%
O=S1(=O)CCC(NCc2ccccc2)C1 (centres undefined)	89%
COC(=O)c1c(N)n(-c2ccc(OC)c(OC)c2)c2nc3ccccc3nc12	94%
Cc1cc(NC(=O)c2cc(-c3cccc(Cl)c3)on2)nn1Cc1ccc(Cl)cc1	43% (active)
Cc1ccc2c(c1)N(C(=O)c1ccc(F)cc1)C(C)(C)CC2(C)c1ccccc1 (centres undefined)	24% (active)
COc1ccc(CCNC(=O)c2ccc(Cn3c(SCc4ccccc4)nc4cccnc43)cc2)cc1	92%

Source: PubChem BioAssay AID463173 (ICCB-Longwood Screening Facility, Harvard Medical School, 2010)
